Compound activity from PubChem.
RORg inh = ROR gamma (mouse) transcription inhibition. Drosophila S2 Gal4-RORgamma UAS-luciferase reporter, 20 h. Potency, µM (highest dose often 53.6 µM), most hits filed as inhibitors. actives 5.4% (n = 310,000). AID 2551; note: nearly all actives have a fitted effect of over 60% in size
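Stable Schneider cell line, Gal4 DNA-binding domain fused to ROR gamma, UAS-luciferase. Cmpd 1 hr RT → CuSO4 700 uM final → 20 hr RT → luciferase reagent 10 min → luminescence.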
Sfp PPTase inh = inhibitors of Bacillus subtilis Sfp phosphopantetheinyl transferase; Biochemical Sfp PPTase activity, qHTS; Potency, µM, actives largely listed as inhibitors; actives 3.5% (n = 310,000); AID 1490;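 note: the enzyme is Sfp with the accession as filed and its product quenches rhodamine fluorescence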
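Fluorescence-quenching assay: 15 nM Sfp-PPTase preincubated 15 min at room temperature with compound, then 5 uM rhodamine-CoA and 12.5 uM BHQ-2-labelled YbbR peptide added. Fluorescence (ex 525/em 598 nm) read at start and after 30 min; difference gives rate.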
Gal4-VP16 FLuc = Gal4-VP16 reporter inhibition counter-screen. Drosophila S2 Gal4-VP16 UAS-luciferase, luminescence, 20 h. Potency, µM (doses to about 53.6 µM), most hits filed as inhibitors. actives 3.5% (n = 310,000). AID 2546;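 note: Gal4-VP16 expression switched on by copper sulfate through the metallothionein promoter; nearly all actives have a fitted effect of over 50% in size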
PLK1 PBD block = blocks phosphopeptide binding to human PLK1 polo-box domain; P53350; Plk1 PBD binding of FITC phosphopeptide, fluorescence polarization; Potency, µM, usual class: inhibitors; actives 2.8% (n = 360,000); note: series mostly up to about 57 µM; nearly all actives have a fitted effect of over 65% in size
ALDH1A1 block = ALDH1A1 (human) enzyme inhibition; Potency, µM (series often up to 75.3 µM), usual class: inhibitors; Purified ALDH1A1, NADH fluorescence, propionaldehyde substrate; AID 1030; actives 7.3% (n = 220,000); active = well fitted inhibition curve with a large enough effect, not every such curve was filed as active; inconclusive = small, poorly fitted or top-dose-only effect, or another doubt; inactive = no such curve, though single readings can be large or run the other way
Target sequence (P00352 whole entry, looked up): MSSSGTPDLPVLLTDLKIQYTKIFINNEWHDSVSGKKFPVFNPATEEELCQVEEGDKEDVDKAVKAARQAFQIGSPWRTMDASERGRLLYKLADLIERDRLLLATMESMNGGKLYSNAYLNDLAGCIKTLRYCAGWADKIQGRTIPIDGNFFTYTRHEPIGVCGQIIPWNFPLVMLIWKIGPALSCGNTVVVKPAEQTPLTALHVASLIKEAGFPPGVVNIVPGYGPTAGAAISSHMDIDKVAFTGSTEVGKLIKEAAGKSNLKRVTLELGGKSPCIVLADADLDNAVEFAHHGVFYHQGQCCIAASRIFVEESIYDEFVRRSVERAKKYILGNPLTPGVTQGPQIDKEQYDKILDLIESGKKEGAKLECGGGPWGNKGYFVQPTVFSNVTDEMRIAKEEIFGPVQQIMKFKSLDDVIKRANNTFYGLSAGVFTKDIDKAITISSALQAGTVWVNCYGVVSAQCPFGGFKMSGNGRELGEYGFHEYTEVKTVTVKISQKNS
A number is an active result; - = inactive; ? = inconclusive; . = not tested or not shown; [ ] = dose if it differs, or a comment. In the library only some 12% were active in any assay of this set; here they are far more common. Unless noted, calls come from the whole dose curve; as a rule, active = well fitted curve in the direction sought with a large enough effect; inconclusive = small, poorly fitted or top-dose-only effect, or another doubt; inactive = no such curve, though single readings can be large; an effect the other way counts as inactive or inconclusive.

SMILES	RORg inh	Sfp PPTase inh	Gal4-VP16 FLuc	PLK1 PBD block	ALDH1A1 block
Cc1ccnc(NC(=S)NC(=O)/C=C/c2ccccc2)c1	2.8µM	-	?	-	-
O=C(Cc1cccs1)N1CCN(c2ccc([N+](=O)[O-])cc2)CC1	?	-	-	-	25µM
Cc1nn(C)c(NC(=O)c2ccccc2Cl)c1Cl	-	-	-	-	.
O=C(Nc1nnc([C@H]2C[C@H](O)[C@@H](CO)O2)s1)Nc1ccccc1Oc1ccccc1	.	.	.	-	.
CCN(CC)S(=O)(=O)c1ccc(C(=O)NCC(=O)NCc2ccc3c(c2)OCO3)cc1	.	.	.	-	.
CCOC(=O)c1sc(NC(=S)NC(=O)c2ccccc2)c(C(=O)OCC)c1C	2.2µM	-	?	-	-
Brc1ccc2c(c1)c1cc(Br)ccc1n2CC1CO1 (configuration not stated)	-	-	-	.	-
O=C(NCc1ccc2c(c1)OCO2)c1ccc(C2SCC(=O)N2Cc2ccco2)cc1 (configuration not stated)	-	35.5µM	-	-	7.08µM
Cc1cnc(CNc2nc(-c3ccc(N(C)C)cc3)nc3ccccc23)cn1	?	-	11.2µM	.	-
O=C(COC(=O)/C=C/C(=O)OCC(=O)NC12CC3CC(CC(C3)C1)C2)NC12CC3CC(CC(C3)C1)C2	-	-	-	-	4µM
Cc1nc(C/C(=N\Nc2ccccc2)c2ccc(O)cc2O)cs1	-	18µM	-	-	3.2µM
CCCCS(=N)(=O)CC[C@H](N)C(=O)O (some centres not stated)	.	.	.	.	-
C=CCOCCN(CC)CC	-	-	-	-	-
CC[C@H](C)[C@H](NC(=O)[C@H](C)NC(=O)[C@H](CC(=O)O)NC(=O)[C@H](CO)NC(=O)[C@@H](N)Cc1cnc[nH]1)C(=O)N[C@@H](Cc1ccccc1)C(=O)N[C@H](C(=O)N[C@@H](CCC(N)=O)C(=O)N[C@@H](CCC(N)=O)C(=O)N[C@@H](Cc1ccc(O)cc1)C(=O)N[C@@H](CO)C(=O)N[C@@H](CCCCN)C(=O)N[C@@H](CC(C)C)C(=O)N[C@@H](CC(C)C)C(=O)N[C@@H](C)C(=O)N[C@@H](CCCCN)C(=O)N[C@@H](CC(C)C)C(=O)N[C@@H](C)C(=O)N[C@@H](CC(C)C)C(=O)N[C@@H](CCC(N)=O)C(=O)N[C@@H](CCCCN)C(=O)N[C@@H](Cc1ccc(O)cc1)C(=O)N[C@@H](CC(C)C)C(=O)N[C@@H](C)C(=O)N[C@@H](CO)C(=O)N[C@H](C(=O)N[C@@H](CC(C)C)C(=O)NCC(=O)N[C@@H](CO)C(=O)N[C@@H](CCCNC(=N)N)C(=O)N[C@H](C(=O)N[C@@H](CO)C(=O)N1CCC[C@H]1C(=O)N1CCC[C@H]1C(=O)N1CCC[C@H]1C(N)=O)[C@@H](C)O)[C@@H](C)CC)[C@@H](C)O	-	-	-	.	.
CCOc1ccc(C(CC(=O)O)NC(=O)COc2ccccc2)cc1OC (configuration not stated)	-	-	-	-	-
CCC(C)Cn1c(C)nc2ccccc21 (configuration not stated)	12.6µM	-	12.6µM	-	-
CCOC(=O)[C@]12CCC=C1N(Cc1cccc3ccccc13)C(=O)[C@H](CC(=O)N1CCSCC1)C2	.	.	.	-	.
COC(=O)C(C)Oc1ccc2c(c1)O/C(=C\c1ccco1)C2=O (configuration not stated)	-	?	-	-	.
N#Cc1ccccc1S(=O)(=O)N1CCN(CC(O)COc2ccccc2F)CC1 (configuration not stated)	-	56µM	-	-	.
CCOc1ccc2c(c1)ncn2Cc1ccccc1	11µM	-	-	?	-
O=C(Nc1ccc(F)cc1)C(c1ccccc1)N1CCN(c2ccncc2)CC1 (configuration not stated)	.	.	.	-	.
O=C(Nc1ccccc1Cl)C(Cl)C(=O)c1ccccc1 (configuration not stated)	-	-	-	1.7µM	1.8µM
Oc1c(C(c2ccco2)N2CCOCC2)sc2ncnn12 (configuration not stated)	?	40µM	-	-	14µM
COC(=O)c1ccc(OCC(=O)c2ccc(C)c(C)c2)cc1	?	-	?	-	-
Cc1cc(C)cc(OCC(=O)Nc2ccc(N3CCCC3)cc2)c1	-	56µM	-	-	-
SMILES	RORg inh	Sfp PPTase inh	Gal4-VP16 FLuc	PLK1 PBD block	ALDH1A1 block
CSc1ccc(S(=O)(=O)Nc2ccc(F)cc2)cc1	-	-	-	-	?
O=[N+]([O-])c1ccc2c(N=Nc3ccc4ccccc4c3O)c(O)cc(S(=O)(=O)O)c2c1	.	.	.	.	-[13.5 µM]
CN1OC[C@@H]2CN(C(=S)NCCc3ccccc3)[C@H](c3ccc(-n4ccnc4)cc3)C[C@@H]21	.	.	.	-	.
N#Cc1c(Nc2ccccc2)sc(C(=O)c2ccc(F)cc2)c1N	-	-	-	-	-
O=C(O)c1cc(/C=C/c2ccc(N3CCOCC3)cc2)nc2ccccc12	6.3µM	-	5µM	-	-
CC1(Cc2ccccc2Cl)C(=O)Nc2c(Cl)ccc(Cl)c21 (configuration not stated)	.	.	.	-	.
NNc1nccc(Nc2ccccc2C(=O)O)n1	-	50µM	-	-	?
O=C1NC[C@@H](CCCCN2C[C@H](Cc3ccc(O)cc3)N(CCc3ccccc3)C(=O)C2=O)N(CC2CCCCC2)C1=O	.	.	.	-	.
CCCN(C)C1CN(Cc2cn(Cc3ccc(F)cc3)nn2)S(=O)(=O)C1 (configuration not stated)	.	.	.	-	.
S=C(Nc1ccccc1)N1CCC(Cc2ccccc2)CC1	6.31µM	-	6.31µM	-	.
O[C@]1(c2ccccc2)c2ccccc2NC2=NCCN21	.	.	.	.	-[13.5 µM]
COCC(=O)N1CCC2(CC1)CN(C(=O)Nc1cccc(C#N)c1)C2	-	-	-	.	-
CC(=O)N(/N=C1\Sc2ccccc2C1=O)c1cccc(C)c1	7.1µM	-	?	-	?
COc1ccc(NC(=O)CC2C(=O)N(c3ccc(OC)cc3)C(=S)N2NC(=O)c2cccc(F)c2)cc1 (configuration not stated)	12.6µM	-	?	-	-
